Laboratory results reported in PubChem BioAssay AID1159580 (chemical genetic matrix, 2015).
Out of some 5,500 compounds screened, about 2,000 (36%) were called active. About 18% were inconclusive and are not listed. Cut-off read from the data, not from the text of the source: active = normalized growth mostly below about 0.91 (no sharp cut-off); inconclusive = no clear call, values can overlap the other calls; inactive = mostly above about 0.92. The list shows a part of the results.

Experiment: chemical genetic growth profiling, strain panel (AID 1159580);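 note: tested at 20 µM; growth read once vehicle control cultures reached saturation at 30 °C; 1 = growth at the plate median or of vehicle wells; lower values mean less growth of the strain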
Conditions: growth OD

Measured: normalized growth

Cc1onc(-c2ccccc2)c1-c1ccc(S(N)(=O)=O)cc1
inactive: S. cerevisiae deletion strains, locus YJR043C, strain POL32, stronger effect = lower value 0.993 | S. cerevisiae deletion strains, locus YJR075W, strain HOC1, stronger effect = lower value 1 | S. cerevisiae deletion strains, locus YKL009W, strain mrt4, stronger effect = lower value 0.993 | S. cerevisiae deletion strains, locus YKL068W, stronger effect = lower value 1 | S. cerevisiae deletion strains, locus YKL085W, strain MDH1 (second series), stronger effect = lower value 0.996 | S. cerevisiae deletion strains, locus YKL085W, strain MDH1, stronger effect = lower value 0.996 | S. cerevisiae deletion strains, locus YKL160W, strain elf1, stronger effect = lower value 1 | S. cerevisiae deletion strains, locus YKL190W, strain CNB1, stronger effect = lower value 1.01 | S. cerevisiae deletion strains, locus YKR001C, strain vps1, stronger effect = lower value 0.991 | S. cerevisiae deletion strains, locus YKR026C, strain gcn3, stronger effect = lower value 0.987 | S. cerevisiae deletion strains, locus YKR091W, strain srl3, stronger effect = lower value 0.999 | S. cerevisiae deletion strains, locus YLL001W, strain dnm1, stronger effect = lower value 0.994 | S. cerevisiae deletion strains, locus YLL026W, stronger effect = lower value 0.999 | S. cerevisiae deletion strains, locus YLL041C, strain sdh2, stronger effect = lower value 1 | S. cerevisiae deletion strains, locus YLR027C, strain aat2, stronger effect = lower value 1.01 | S. cerevisiae deletion strains, locus YLR039C, strain RIC1, stronger effect = lower value 1 | S. cerevisiae deletion strains, locus YLR058C, strain SHM2, stronger effect = lower value 1.01 | S. cerevisiae deletion strains, locus YLR102C, strain apc9, stronger effect = lower value 0.998 | S. cerevisiae deletion strains, locus YLR221C, strain rsa3, stronger effect = lower value 0.995 | S. cerevisiae deletion strains, locus YLR258W, strain gsy2, stronger effect = lower value 1.01 | S. cerevisiae deletion strains, locus YLR262C, strain YPT6 (second series), stronger effect = lower value 1.01 | S. cerevisiae deletion strains, locus YLR262C, strain YPT6, stronger effect = lower value 0.986 | S. cerevisiae deletion strains, locus YLR268W, strain sec22, stronger effect = lower value 0.99 | S. cerevisiae deletion strains, locus YLR320W, strain mms22, stronger effect = lower value 1 | S. cerevisiae deletion strains, locus YLR330W, strain CHS5, stronger effect = lower value 1.01 | S. cerevisiae deletion strains, locus YLR342W, strain FKS1 (second series), stronger effect = lower value 1 | S. cerevisiae deletion strains, locus YLR342W, strain FKS1, stronger effect = lower value 1 | S. cerevisiae deletion strains, locus YLR357W, strain rsc2, stronger effect = lower value 1.03 | S. cerevisiae deletion strains, locus YLR370C, strain arc18, stronger effect = lower value 0.999 | S. cerevisiae deletion strains, locus YLR371W, strain rom2, stronger effect = lower value 0.998 | S. cerevisiae deletion strains, locus YLR384C, strain iki3, stronger effect = lower value 1.01 | S. cerevisiae deletion strains, locus YLR418C, strain cdc73, stronger effect = lower value 0.963 | S. cerevisiae deletion strains, locus YML016C, strain PPZ1, stronger effect = lower value 1 | S. cerevisiae deletion strains, locus YML032C, strain rad52, stronger effect = lower value 0.996 | S. cerevisiae deletion strains, locus YML120C, strain ndi1, stronger effect = lower value 0.992 | S. cerevisiae deletion strains, locus YML124C, strain tub3, stronger effect = lower value 0.996 | S. cerevisiae deletion strains, locus YMR058W, strain fet3, stronger effect = lower value 1 | S. cerevisiae deletion strains, locus YMR078C, strain ctf18, stronger effect = lower value 1 | S. cerevisiae deletion strains, locus YMR125W, strain sto1, stronger effect = lower value 0.988 | S. cerevisiae deletion strains, locus YMR129W, stronger effect = lower value 0.967 | S. cerevisiae deletion strains, locus YMR205C, strain PFK2, stronger effect = lower value 1 | S. cerevisiae deletion strains, locus YMR223W, strain ubp8, stronger effect = lower value 0.997 | S. cerevisiae deletion strains, locus YMR231W, strain pep5, stronger effect = lower value 1 | S. cerevisiae deletion strains, locus YMR263W, strain SAP30, stronger effect = lower value 1 | S. cerevisiae deletion strains, locus YMR307W, strain GAS1, stronger effect = lower value 0.977 | S. cerevisiae deletion strains, locus YNL067W, strain RPL9B, stronger effect = lower value 1 | S. cerevisiae deletion strains, locus YNL071W, strain lat1, stronger effect = lower value 1.01 | S. cerevisiae deletion strains, locus YNL128W, strain TEP1, stronger effect = lower value 1.01 | S. cerevisiae deletion strains, locus YNL153C, strain GIM3, stronger effect = lower value 1 | S. cerevisiae deletion strains, locus YNL209W, strain ssb2, stronger effect = lower value 0.994 | S. cerevisiae deletion strains, locus YNL233W, strain BNI4, stronger effect = lower value 1.01 | S. cerevisiae deletion strains, locus YNL248C, strain rpa49, stronger effect = lower value 1 | S. cerevisiae deletion strains, locus YNL250W, strain rad50, stronger effect = lower value 0.991 | S. cerevisiae deletion strains, locus YNL271C, strain bni1, stronger effect = lower value 1.01 | S. cerevisiae deletion strains, locus YNL298W, strain CLA4, stronger effect = lower value 0.989 | S. cerevisiae deletion strains, locus YNL307C, strain MCK1, stronger effect = lower value 0.998 | S. cerevisiae deletion strains, locus YNL322C, strain KRE1 (second series), stronger effect = lower value 1.02 | S. cerevisiae deletion strains, locus YNL322C, strain KRE1, stronger effect = lower value 1.01 | S. cerevisiae deletion strains, locus YNR049C, strain mso1, stronger effect = lower value 1 | S. cerevisiae deletion strains, locus YNR052C, strain pop2, stronger effect = lower value 1 | S. cerevisiae deletion strains, locus YOL006C, strain TOP1, stronger effect = lower value 0.992 | S. cerevisiae deletion strains, locus YOL012C, strain htz1 0.783 | S. cerevisiae deletion strains, locus YOL147C, strain pex11, stronger effect = lower value 0.997 | S. cerevisiae deletion strains, locus YOR001W, strain rrp6, stronger effect = lower value 1 | S. cerevisiae deletion strains, locus YOR061W, strain CKA2, stronger effect = lower value 0.998 | S. cerevisiae deletion strains, locus YOR069W, strain VPS5, stronger effect = lower value 1 | S. cerevisiae deletion strains, locus YOR070C, strain gyp1, stronger effect = lower value 0.993 | S. cerevisiae deletion strains, locus YOR080W, strain dia2, stronger effect = lower value 0.998 | S. cerevisiae deletion strains, locus YOR083W, strain WHI5, stronger effect = lower value 0.997 | S. cerevisiae deletion strains, locus YOR106W, strain vam3, stronger effect = lower value 1.01 | S. cerevisiae deletion strains, locus YOR136W, strain idh2, stronger effect = lower value 0.992 | S. cerevisiae deletion strains, locus YOR144C, strain elg1, stronger effect = lower value 1 | S. cerevisiae deletion strains, locus YOR184W, strain ser1, stronger effect = lower value 0.992 | S. cerevisiae deletion strains, locus YOR265W, strain rbl2, stronger effect = lower value 1 | S. cerevisiae deletion strains, locus YOR270C, strain vph1, stronger effect = lower value 1.01 | S. cerevisiae deletion strains, locus YOR290C, strain snf2, stronger effect = lower value 1.01 | S. cerevisiae deletion strains, locus YOR316C, strain cot1, stronger effect = lower value 0.991 | S. cerevisiae deletion strains, locus YPL051W, strain arl3, stronger effect = lower value 1.01 | S. cerevisiae deletion strains, locus YPL055C, strain LGE1, stronger effect = lower value 1.01 | S. cerevisiae deletion strains, locus YPL078C, strain atp4, stronger effect = lower value 0.996 | S. cerevisiae deletion strains, locus YPL106C, strain sse1, stronger effect = lower value 0.984 | S. cerevisiae deletion strains, locus YPL240C, strain hsp82, stronger effect = lower value 0.991 | S. cerevisiae deletion strains, locus YPL241C, strain CIN2, stronger effect = lower value 1 | S. cerevisiae deletion strains, locus YPR119W, strain clb2, stronger effect = lower value 1 | S. cerevisiae deletion strains, locus YPR141C, strain kar3, stronger effect = lower value 0.996 | S. cerevisiae deletion strains, locus YPR163C, strain tif3, stronger effect = lower value 0.991 | S. cerevisiae deletion strains, locus YPR167C, strain met16, stronger effect = lower value 0.995 | S. cerevisiae deletion strains, strain wtn01, stronger effect = lower value 0.985 | S. cerevisiae strains, strain wild type, stronger effect = lower value 0.999
